According to the supplement of paper PMC4840960:

Tested on: E18 rat cortical neuron-glia co-culture
Assay: myelination (MBP fiber length per Olig2+ nucleus), % of 1 µM DAPT response (DMSO = 0) (% of DAPT); higher = more myelination, active = 50 or more
Conditions: 1 µM; treatment time: 8 days (DIV5-DIV13)
Method in brief: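 Myelination, expressed as continuous straight MBP fiber length per Olig2+ nucleus, was normalised to 0.1 % DMSO as 0 and a 1 µM positive control as 100. The cultures were primary E18 rat cortical co-cultures dissociated with papain and plated at 20,000 cells/well on poly-d-lysine/laminin-coated 96-well plates. They received library compounds at 1 or 5 µM in myelination medium between DIV5 and DIV13. Analysis covered four 10X fields per well in duplicate wells after 4 % paraformaldehyde fixation and immunostaining for MBP and Olig2 with DAPI.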

myelination, inactive:
CN/C(=N\CCSCc1nc[nH]c1C)NC#N [Cimetidine] -12.1
C[n+]1ccccc1C=NO [Pralidoxime] -7.49
O=[N+]([O-])c1cccc2cn[nH]c12 [7-Nitroindazole] -9.77
NS(=O)(=O)c1cc2c(cc1C(F)(F)F)NCNS2(=O)=O [Hydroflumethiazide] -2.17
Cc1[nH]c(=O)c(C#N)cc1-c1ccncc1 [Milrinone] -7.08
CC(COc1ccccc1)NC(C)C(O)c1ccc(O)cc1 (stereo not drawn) [Isoxsuprine] -4.41
CN1CCCC(n2nc(Cc3ccc(Cl)cc3)c3ccccc3c2=O)CC1 (stereo not drawn) [Azelastine] -2.34
O=C(O)c1cc(/N=N/c2ccc(S(=O)(=O)Nc3ccccn3)cc2)ccc1O [Sulfasalazine] -11.7
CNNCc1ccc(C(=O)NC(C)C)cc1 [Procarbazine] -6.44
NC[C@H](O)c1ccc(O)c(O)c1 [Norepinephrine] -41.6
CCC1(c2ccccc2)C(=O)NCNC1=O [Primidone] 3.26
O=c1cnn([C@@H]2O[C@H](CO)[C@@H](O)[C@H]2O)c(=O)[nH]1 [Azauridine] -6.45
Nc1nc(=O)c2nc(CNc3ccc(C(=O)N[C@@H](CCC(=O)O)C(=O)O)cc3)cnc2[nH]1 [Folic acid] -5.35
O=C1CC2(CCCC2)CC(=O)N1CCNCC1COc2ccccc2O1 (stereo not drawn) [Binospirone] -14.3
CN(C)[C@@H]1C(O)=C(C(N)=O)C(=O)[C@@]2(O)C(O)=C3C(=O)c4c(O)cccc4[C@@](C)(O)[C@H]3[C@H](O)[C@@H]12 [Oxytetracycline] -5.3
CC(=O)N1CCN(c2ccc(OCC3COC(Cn4ccnc4)(c4ccc(Cl)cc4Cl)O3)cc2)CC1 (stereo not drawn) [Ketoconazole] -0.358
O=C(O[C@@H]1C[C@@H]2C[C@H]3C[C@H](C1)N2CC3=O)c1c[nH]c2ccccc12 [Dolasetron] -3.78
C[C@@H]1C[C@H]2[C@@H]3CCC4=CC(=O)C=C[C@]4(C)[C@@]3(F)[C@@H](O)C[C@]2(C)[C@@]1(O)C(=O)CO [Dexamethazone] -1.63
Cc1ccccc1C(OCCN(C)C)c1ccccc1 (stereo not drawn) [Orphenadrine] -7.59
CC(=O)OCC(=O)[C@@]1(O)CC[C@H]2[C@@H]3CCC4=CC(=O)C=C[C@]4(C)[C@H]3[C@@H](O)C[C@@]21C [Prednisolone acetate] -5.64
CC12CC3CC(C)(C1)CC(N)(C3)C2 [Memantine] 12.9
CCCNC(C)C(=O)Nc1ccccc1C (stereo not drawn) [Prilocaine] -5.12
CCOC(=O)OC(C)OC1=C(C(=O)Nc2ccccn2)N(C)S(=O)(=O)c2ccccc21 (stereo not drawn) [Ampiroxicam] -15.1
CCOC(=O)N1CCC(=C2c3ccc(Cl)cc3CCc3cccnc32)CC1 [Loratadine] -5.25
CCCC(CCC)C(=O)O [Valproic Acid] -6.19
CC1COc2c(N3CCN(C)CC3)c(F)cc3c(=O)c(C(=O)O)cn1c23 (stereo not drawn) [Ofloxacin] -16.9
CCc1cc(C(N)=S)ccn1 [Ethionamide] -1.99
COC(=O)C1=C(C)NC(C)=C(C(=O)OC2CCCN(Cc3ccccc3)C2)C1c1cccc([N+](=O)[O-])c1 (stereo not drawn) [Benidipine] -35.3
O=C(O[C@H]1[C@H](Oc2ccccc2COC(=O)C2(O)C=CCCC2=O)O[C@H](CO)[C@@H](O)[C@@H]1O)c1ccccc1 (stereo partly drawn) [Tremulacin] -11.2

Same assay, conditions: 5 µM; treatment time: 8 days (DIV5-DIV13)

myelination, inactive:
N[C@@H](Cc1cc(I)c(Oc2ccc(O)c(I)c2)c(I)c1)C(=O)O [Triiodothyronine] 24.8
Cc1onc(-c2c(Cl)cccc2Cl)c1C(=O)N[C@@H]1C(=O)N2[C@@H]1SC(C)(C)[C@@H]2C(=O)O [Dicloxacillin] -8.6
CCCC(=O)O[C@]1(C(=O)COC(=O)CC)CC[C@H]2[C@@H]3CCC4=CC(=O)CC[C@]4(C)[C@H]3[C@@H](O)C[C@@]21C [Hydrocortisone buteprate] 12.1
CC(=O)[C@H]1CC[C@H]2[C@@H]3C[C@H](C)C4=CC(=O)CC[C@]4(C)[C@H]3[C@@H](O)C[C@]12C [Medrysone] 6.18
CO[C@H]1/C=C/O[C@@]2(C)Oc3c(C)c(O)c4c(O)c(c5c(nc6cc(C)ccn65)c4c3C2=O)NC(=O)/C(C)=C\C=C\[C@H](C)[C@H](O)[C@@H](C)[C@@H](O)[C@@H](C)[C@H](OC(C)=O)[C@@H]1C [Rifaximin] -12
CCN1CCCC1CNC(=O)c1cc(S(N)(=O)=O)ccc1OC (stereo not drawn) [Sulpiride] -10.8
CCCCC[C@H](O)/C=C/[C@H]1[C@H](O)CC(=O)[C@@H]1CCCCCCC(=O)O [Alprostadil] -7.47
Oc1ccc(/C=C/c2cc(O)cc(O)c2)cc1 [Resveratrol] -13.3
Clc1ccc2c(c1)C(N1CCNCC1)=Nc1ccccc1O2 [Amoxapine] -23.6
C[C@]12C=CC(=O)C=C1CC[C@@H]1[C@@H]2[C@@H](O)C[C@@]2(C)[C@H]1CC[C@]2(O)C(=O)COC(=O)CCC(=O)O [Prednisolone hemisuccinate] -1.16
CN/C(=N\CCSCc1nc[nH]c1C)NC#N [Cimetidine] -6.66
C[n+]1ccccc1C=NO [Pralidoxime] 1.41
O=[N+]([O-])c1cccc2cn[nH]c12 [7-Nitroindazole] -5.65
NS(=O)(=O)c1cc2c(cc1C(F)(F)F)NCNS2(=O)=O [Hydroflumethiazide] -13.7
Cc1[nH]c(=O)c(C#N)cc1-c1ccncc1 [Milrinone] -15.7
CC(COc1ccccc1)NC(C)C(O)c1ccc(O)cc1 (stereo not drawn) [Isoxsuprine] -2.46
CN1CCCC(n2nc(Cc3ccc(Cl)cc3)c3ccccc3c2=O)CC1 (stereo not drawn) [Azelastine] -2.84
O=C(O)c1cc(/N=N/c2ccc(S(=O)(=O)Nc3ccccn3)cc2)ccc1O [Sulfasalazine] 1.71
CNNCc1ccc(C(=O)NC(C)C)cc1 [Procarbazine] -0.797
NC[C@H](O)c1ccc(O)c(O)c1 [Norepinephrine] -38.4
CCC1(c2ccccc2)C(=O)NCNC1=O [Primidone] -3.74
O=c1cnn([C@@H]2O[C@H](CO)[C@@H](O)[C@H]2O)c(=O)[nH]1 [Azauridine] -26.1
Nc1nc(=O)c2nc(CNc3ccc(C(=O)N[C@@H](CCC(=O)O)C(=O)O)cc3)cnc2[nH]1 [Folic acid] -17.3
O=C1CC2(CCCC2)CC(=O)N1CCNCC1COc2ccccc2O1 (stereo not drawn) [Binospirone] -17.9
CN(C)[C@@H]1C(O)=C(C(N)=O)C(=O)[C@@]2(O)C(O)=C3C(=O)c4c(O)cccc4[C@@](C)(O)[C@H]3[C@H](O)[C@@H]12 [Oxytetracycline] -10.5
CC(=O)N1CCN(c2ccc(OCC3COC(Cn4ccnc4)(c4ccc(Cl)cc4Cl)O3)cc2)CC1 (stereo not drawn) [Ketoconazole] -46.2
O=C(O[C@@H]1C[C@@H]2C[C@H]3C[C@H](C1)N2CC3=O)c1c[nH]c2ccccc12 [Dolasetron] -14.7
C[C@@H]1C[C@H]2[C@@H]3CCC4=CC(=O)C=C[C@]4(C)[C@@]3(F)[C@@H](O)C[C@]2(C)[C@@]1(O)C(=O)CO [Dexamethazone] -0.917
Cc1ccccc1C(OCCN(C)C)c1ccccc1 (stereo not drawn) [Orphenadrine] -2.71
CC(=O)OCC(=O)[C@@]1(O)CC[C@H]2[C@@H]3CCC4=CC(=O)C=C[C@]4(C)[C@H]3[C@@H](O)C[C@@]21C [Prednisolone acetate] -10.6
CC12CC3CC(C)(C1)CC(N)(C3)C2 [Memantine] -7.18
CCCNC(C)C(=O)Nc1ccccc1C (stereo not drawn) [Prilocaine] 9.24
CCOC(=O)OC(C)OC1=C(C(=O)Nc2ccccn2)N(C)S(=O)(=O)c2ccccc21 (stereo not drawn) [Ampiroxicam] -4.42
CCOC(=O)N1CCC(=C2c3ccc(Cl)cc3CCc3cccnc32)CC1 [Loratadine] -5.18
CCCC(CCC)C(=O)O [Valproic Acid] -3.27
CC1COc2c(N3CCN(C)CC3)c(F)cc3c(=O)c(C(=O)O)cn1c23 (stereo not drawn) [Ofloxacin] -17
CCc1cc(C(N)=S)ccn1 [Ethionamide] 3.35
COC(=O)C1=C(C)NC(C)=C(C(=O)OC2CCCN(Cc3ccccc3)C2)C1c1cccc([N+](=O)[O-])c1 (stereo not drawn) [Benidipine] -63
O=C(O[C@H]1[C@H](Oc2ccccc2COC(=O)C2(O)C=CCCC2=O)O[C@H](CO)[C@@H](O)[C@@H]1O)c1ccccc1 (stereo partly drawn) [Tremulacin] 30.4
